Assay results from PubChem BioAssay.

Test: binders from COS7 lysate, DM2A8 probe, primary screen, torsin A project, cell lysate, small-molecule microarray, fluorescence 635/667 (AID 1065)
Conditions: higher = more signal, COS7 lysate expressing mutant human TOR1A

Structure (SMILES)	composite z-score
COCCCNC(=O)[C@@]1(Cc2ccccc2)COC(c2ccc(OCCCO)cc2)=N1	-0.321
COC(=O)[C@]1(Cc2ccccc2CN=[N+]=[N-])N=C(c2ccc(OCCCO)cc2)O[C@@H]1c1ccccc1CN=[N+]=[N-]	-0.119
O=C1NC(=O)C2C1C=CC(C(O)c1ccc(-c3ccccc3)s1)N2Nc1ccccn1 (centres undefined)	0.259
C=C(C(=O)CC[C@H](OC(=O)c1cccnc1)c1ccc(OCCO)cc1)C(C)C	1.43
Cc1ccc(N2C(=O)c3ccccc3[C@](C)(C(=O)NC(C)C)[C@@H]2c2ccc(CO)cc2)nc1	-1.06
CCCCC=C[C@@H](NC(=O)CCc1ccccc1)c1ccccc1	1.04
C=CCC(OC(C)=O)[C@@H]1[C@@H](N(Cc2cccc3ccccc23)C(=O)c2ccc(C)cc2)c2cc(OCCCO)ccc2N1C(=O)c1ccc2ccccc2c1 (some centres undefined)	0.0379
C[C@]12C(=O)N(CCCCCO)[C@@H]3C(=O)N(c4ccc(Cl)cc4)CC=CC31O[C@@H]1/C=C\CCCOC(=O)C12 (some centres undefined)	-1.54
O=C1c2ccccc2[C@](Cc2ccccc2I)(C(=O)NCC(F)(F)F)[C@H](c2ccc(CO)cc2)N1Cc1ccccc1	-0.0086
O=C(O)[C@@]1(Cc2ccccc2)COC(c2ccc(OCCCO)cc2)=N1	-0.24
COCCCNC(=O)[C@]1(Cc2ccccc2)N=C(c2ccc(OCCCO)cc2)O[C@@H]1c1ccccc1N=[N+]=[N-]	1.54
COCCOC(=O)N1C(=O)[C@@]2(c3cc(C#Cc4ccc(OC)cc4)ccc31)[C@H](C(=O)N1CCc3cc(OC)c(OC)cc3C1)[C@H]1C(=O)O[C@H](c3ccccc3)[C@H](c3ccccc3)N1[C@@H]2c1ccc(OCCO)cc1	0.454
CC(C)NC(=O)[C@@]1(Cc2ccccc2I)c2ccccc2C(=O)N(Cc2ccccc2C(F)(F)F)[C@H]1c1ccc(CO)cc1	0.44
COC(=O)[C@@]1(Cc2ccc(OC)cc2)[C@H]2c3cc(C(=O)N(C)C)n(Cc4cc(F)c(F)c(F)c4)c3C[C@H]2CN1C(=O)c1ccccc1	-0.136
O=C1N(CCS(=O)(=O)c2ccccc2)Cc2ccccc2C[C@@]12COC(c1ccc(OCCCO)cc1)=N2	0.667
Cc1ccc(S[C@]2(C(=O)O)CC(=O)N(Cc3ccccc3C(F)(F)F)[C@@H]2c2ccc(CO)cc2)cc1	-0.138
O=C1N(CCS(=O)(=O)c2ccccc2)c2ccccc2[C@H]2OC(c3ccc(OCCCO)cc3)=N[C@@]12CCS(=O)(=O)c1ccccc1	0.625
CC(C)C(CO)N1C(=O)[C@@H]2[C@H]3C(=O)OCC=C[C@H]3OC23C=CCN(CCN2CCOCC2)C(=O)[C@@H]13 (some centres undefined)	-1.13
CC(C)(C)OC(=O)CC[C@@]1(C(=O)N2CCCCC2)N=C(c2ccc(OCCCO)cc2)O[C@@H]1c1ccccc1N=[N+]=[N-]	0.805
CCCCCCC#C[Si](O[C@H](c1ccccc1)c1cn(Cc2cccc(Cl)c2)nn1)(C(C)C)C(C)C	0.485
C=CCOC(=O)[C@@H]1[C@H]2C(=O)O[C@H](c3ccccc3)[C@H](c3ccccc3)N2[C@H](c2ccc(OCCOC(=O)[C@@H]3C[C@@H]4C(=O)N5CCC[C@H]5C(=O)N4[C@@H]3c3cccc(OCCO)c3)cc2)[C@@]12C(=O)Nc1ccc(I)cc12	0.313
C=CCC(OC(C)=O)[C@@H]1[C@@H](N(Cc2cccc3ccccc23)C(=O)Cc2ccc(F)cc2)c2cc(OCCCO)ccc2N1C(=O)Cc1ccc(OC)cc1 (some centres undefined)	0.202
CO[C@H]1O[C@H](CO)[C@@H](OC(=O)Nc2ccc(C(F)(F)F)cc2)[C@H](OC(=O)Nc2ccccc2)[C@H]1OC(=O)Nc1ccccc1	0.745
C=C(COC)C(=O)CC[C@H](OC(=O)c1ccccc1-c1ccccc1C(=O)O)c1ccc(CO)o1	-0.192
CC(C)CNC(=O)[C@@]1(C)c2ccccc2C(=O)N(Cc2ccccc2)[C@H]1c1ccc(CO)cc1	-1.04
CCC[C@@H]1C[C@@]1(CCC)[C@@H](NC(=O)c1ccco1)c1ccc(Cl)cc1	-0.441
[N-]=[N+]=NCc1ccccc1[C@H]1OC(c2ccc(OCCCO)cc2)=N[C@@]1(Cc1ccccc1)C(N)=O	0.163
COc1ccc([Si](C)(C)[C@H]2[C@H](CCO)O[C@@]3(C(=O)N(Cc4cccc(N5CCOC5=O)c4)c4ccccc43)[C@@H]2C)cc1	-0.16
C[N+](C)(C)CCCC[C@@H]1NC(=O)[C@@H]2C[C@H](C(=O)NCCCCCNC(=O)CS)[C@H](c3cccc(OCCO)c3)N2C1=O	0.5
